Compound activity as filed in PubChem BioAssay.
This is a sample that favours compounds with a hit; in the whole collection about 6.8% have one here.
MCF10A rerep = inducers of DNA re-replication in MCF 10A breast cells; AID 624296; Potency, µM (doses to about 46.1 µM), inactives show at the top dose activity, positive = re-replication, hits mostly activators; MCF 10A DNA re-replication, Hoechst nuclear intensity, 48 h; 2.9% of 350,000 active; also: % of control where 0% means no effect; nearly all actives have a fitted effect of over 50% in size
KB-V1 MDR tox = kills drug-selected multidrug resistant KB-V1 cells. KB-V1 MDR cells viability, CellTiter-Glo, 72 h. 3.4% of 400,000 active. Potency, µM (titrated, usually from 46.1 µM), actives largely listed as cytotoxic; also: % is scaled to controls: 0 for no effect and ±100 for the full control effect; nearly all actives have a fitted effect of over 60% in size
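In this primary screen, KB-V1 cells overexpressing P-gp are incubated with library compounds (lowest to highest concentration) for 72 h at 37 degrees C before a luminescent ATP viability read.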
TSG101-PTAP inh = blocks PTAP/TSG101 interaction to inhibit HIV-1 budding; Potency, µM (highest dose often 115 µM), inactives show at the highest dose activity change, negative = inhibition, usual class: inhibitors; AID 493005; 340,000 tested, under 10 active; Q99816; Fluorescence polarization, FITC-PTAP peptide / Tsg101 binding; active = well fitted inhibition curve with a large enough effect in the main read-out, with a control signal flat, not every such curve was filed as active; inconclusive = small, poorly fitted or top-dose-only effect, or effect the other way, or a change in a side signal; inactive = no such curve, though single readings can be large or run the other way; also: % of control where 0% means no effect
Target sequence (Q99816 whole entry, looked up): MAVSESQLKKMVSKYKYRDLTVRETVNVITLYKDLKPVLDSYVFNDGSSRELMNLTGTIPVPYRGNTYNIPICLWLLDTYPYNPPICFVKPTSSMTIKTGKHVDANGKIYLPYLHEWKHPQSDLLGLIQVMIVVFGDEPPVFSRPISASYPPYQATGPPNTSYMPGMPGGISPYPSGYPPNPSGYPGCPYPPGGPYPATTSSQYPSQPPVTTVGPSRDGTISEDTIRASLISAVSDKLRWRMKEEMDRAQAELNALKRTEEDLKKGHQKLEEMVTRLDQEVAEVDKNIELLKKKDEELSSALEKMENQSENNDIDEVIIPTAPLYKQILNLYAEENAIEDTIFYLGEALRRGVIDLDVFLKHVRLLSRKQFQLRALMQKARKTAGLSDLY
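Steps: Tsg101 binding domain dispensed (10 uM final), compounds pinned in DMSO, FITC-labeled PTAP-motif peptide added (50 nM final); after 20 min binding at room temperature, polarization measured.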
PINK1 expr mod = PINK1 expression modulation; PINK1 immunofluorescence, high-content cytometry, 24 h; Potency, µM (top dose mostly 76.6 µM), inactives show at the highest dose activation (PINK1 increase), hits mostly activators; 0.2% of 410,000 active; AID 624263; active = well fitted activation curve with a large enough effect; inconclusive = small, poorly fitted or top-dose-only effect; cell line not stated here; also: % of control where 0% means no effect; nearly all actives have a fitted effect of over 65% in size
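Measures PINK1 amount and localization on or inside mitochondria by immunofluorescence. Stable cells get compounds at 5 concentrations for 24 hours before fixation and staining; CCCP controls included.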
KB-3-1 tox = KB-3-1 parental cell cytotoxicity; KB-3-1 viability, CellTiter-Glo ATP luminescence, 72 h; 1.4% of 400,000 active; Potency, µM (top dose mostly 46.1 µM), actives largely listed as cytotoxic; AID 1347075; also: % is scaled to controls: 0 for no effect and ±100 for the full control effect; nearly all actives have a fitted effect of over 60% in size
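Using CellTiter-Glo luminescence, growth of non-resistant KB-3-1 adenocarcinoma cells is assessed 72 h after pin-tool compound addition at 37 °C. Normalized responses across the concentration series yield fitted curves.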
SW480 rerep = induces DNA re-replication in SW480 colon adenocarcinoma cells; SW480 DNA re-replication, Hoechst DNA content imaging, 48 h; Potency, µM (doses to about 46.1 µM), without a hit: at the top dose re-replication activation, actives largely listed as activators; 1.8% of 340,000 active; also: % of control where 0% means no effect; nearly all actives have a fitted effect of over 55% in size
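Compounds, transferred as 23 nL by pin tool, were incubated with cells for 48 hr; DNA content per nucleus was then quantified by Hoechst staining and fluorescence plate imaging.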
An asterisk follows results filed as active; i = inactive; ? = inconclusive; · = not tested or not shown; [ ] = dose if it differs, or a comment. Unless noted, calls follow the shape of the dose curve; as a rule, active = well fitted curve in the direction sought with a large enough effect; inconclusive = small, poorly fitted or top-dose-only effect, or another doubt; inactive = no such curve, though single readings can be large; an effect the other way counts as inactive or inconclusive. Potency is read from the fitted curve at half-maximal effect.

SMILES | MCF10A rerep | KB-V1 MDR tox | TSG101-PTAP inh | PINK1 expr mod | KB-3-1 tox | SW480 rerep
O=C(c1cccc(F)c1)N1CCCC(C(=O)N2CCCCCC2)C1 (stereo not drawn) | -2% | i | -3% | 2% | i | -6%
CNc1oc(/C=C/c2cccc(OC)c2)nc1C#N | 21µM* | i | -2% | -1% | i | 18µM*
Cc1cc(C)n(CC(=O)N/N=C/c2ccc([N+](=O)[O-])s2)n1 | ? | ? | -3% | 10% | ? | 21µM*
CCOc1cc(/C=C/C(=O)c2ccc3c(c2)OCCO3)ccc1OCC(=O)N(C)C | ? | 16µM* | 0% | -1% | ? | ?
c1ccc(C2C3=C(Nc4ncnn42)c2ccccc2CCC3)cc1 (stereo not drawn) | ? | 18µM* | -4% | -5%[38.3 µM] | i | -11%
Cc1cc(C(=O)N2CCc3c([nH]c4ccccc34)C2c2cccc(Cl)c2)nn1C (stereo not drawn) | 23% | i | -3% | -1% | i | -4%
CCOc1ccc(NC(=O)N2CCN(Cc3cc(=O)n4nc(-c5ccc(OC)cc5)sc4n3)CC2)cc1 | · | i | · | 4% | i | ·
CCN(CC)CCNc1ncnc2c1sc1nc(N3CCOCC3)c3c(c12)CCCC3 | 29% | ? | -3% | -2% | 15µM* | 17%
CC(C)NCC(=O)NC12CC3CC(CC(C3)C1)C2 | 4% | 21µM* | 0% | 0% | i | -14%
COc1ccc(NC(=O)c2cc3c(s2)-c2c(C)cccc2OC3)c(OC)c1 | · | ? | · | 5% | i | ·
C=CCNC(=S)N/N=C(\C)c1cccc(OC)c1 | -1% | 23µM* | -1% | 1% | i | 4%
Cc1cnc(CNc2ncnc3ccc(-c4ccccc4CN(C)C)cc23)cn1 | · | · | · | 3% | · | ·
O=C(NN=C1C2CC3CC(C2)CC1C3)c1ccccc1O | 18% | i | -1% | 2% | i | 21µM*
O=C(NCCCCc1ccccc1)c1nn(-c2ccccc2)nc1CO | · | · | · | -2% | · | ·
CCCCN1C(=O)C(CC(=O)NCc2cccc3ccccc23)CC(C(=O)N2CCCCCC2)=C1C (stereo not drawn) | · | 9.2µM* | · | -1% | ? | ·
CNC(=S)N=Nc1c(O)[nH]c2ccc(C(C)C)cc12 | 3% | 21µM* | -1% | 0% | ? | -33%
COc1ccc(OC)c(C2C=C(c3ccc(C)c(C)c3)Nc3nnnn32)c1 (stereo not drawn) | ? | 6.5µM* | -3% | 13% | 6.5µM* | 7.3µM*
O=C(CCC1CCCC1)Nc1cc(C(F)(F)F)ccc1N1CCOCC1 | -8% | i | 0% | 14% | i | 3.7µM*
CN(Cc1ccc(-n2cccn2)cc1)C(=O)c1cnn2c1NC(c1ccco1)CC2C(F)(F)F (stereo not drawn) | ? | 4.6µM* | -6% | 3% | ? | 4%
O=C(Nc1ccon1)c1cc(-c2ccccc2)nc2ccccc12 | 2% | ? | -2% | 2% | i | 3%
CCC(C)C(=O)Nc1nccs1 (stereo not drawn) | 2% | i | 0% | -2% | i | 1.5µM*
COc1cccc(Cn2c(CNC(=O)c3cc([N+](=O)[O-])ccc3Cl)nc3cccnc32)c1 | · | · | · | -2% | · | ·
CCC1Oc2ccc(C)cc2N(Cc2cccc(C)c2)C1=O (stereo not drawn) | 12µM* | i | -5% | 13%[38.3 µM] | i | -4%
C=C(NC(=O)C(=C)NC(=O)c1csc(C2=NC3c4csc(n4)C4NC(=O)c5csc(n5)C(C(C)(O)C(C)O)NC(=O)C5CSC(=N5)/C(=C/C)NC(=O)C(C(C)O)NC(=O)c5csc(n5)C3(CC2)NC(=O)C(C)NC(=O)C(=C)NC(=O)C(=C)NC(=O)C(C(C)C)NC2C=Cc3c(C(C)O)cc(nc3C2O)C(=O)OC4C)n1)C(N)=O (stereo not drawn) | ? | ? | -2% | ? | ? | 1.2µM*
COc1ccc(CN(C)C(=O)c2ccc(COc3ccccc3)cc2)c(OC)c1 | ? | i | -3% | -1% | i | ?
SMILES | MCF10A rerep | KB-V1 MDR tox | TSG101-PTAP inh | PINK1 expr mod | KB-3-1 tox | SW480 rerep
COC(=O)c1c(NC(=S)NNS(=O)(=O)c2ccc(OC)cc2OC)sc2c1CCCCCC2 | ? | · | -3% | -1% | · | -4%
CCNC(=S)Nc1cc(OCC)c(NC(=O)c2cccs2)cc1OCC | 13% | i | 1% | 5% | i | -4%
COc1ccc(-c2nnc(SC(C)C(=O)Nc3nccs3)n2-c2ccccc2)cc1OC (stereo not drawn) | -1% | 15µM* | 1% | 1% | i | -4%
COc1cc(-c2nnc(SCCOc3ccc(C)c(Cl)c3)o2)cc(OC)c1OC | · | i | · | 2% | i | ·
COCCCNC(=O)c1cc2c(=O)n(C)c3ccccc3c2n1C | 27% | 16µM* | 4% | 10% | 10µM* | ?
COc1ccc(C(=O)N2CCOC2CNC(=O)C(=O)NCc2ccc(Cl)cc2)cc1 (stereo not drawn) | 2% | 23µM* | -1% | 0% | i | -6%
C(=N\Nc1nncc2ccccc12)/c1ccccn1 | ? | i | 1% | ? | ? | 2.6µM*
Cc1noc(C)c1COc1ccc(CC(=O)NCCc2ccccn2)cc1 | 4% | i | -4% | -1% | i | -9%
O=C1NC(=Nc2ccccc2)S/C1=C\c1cccs1 | 5% | i | -2% | 7% | i | -3%
COc1ccc(NC(=O)C2(C)Cc3c(-c4cccc(C(N)=O)c4)ccnc3O2)cc1 (stereo not drawn) | · | ? | · | 12% | 7.3µM* | ·
Cc1ccc(C(=O)Nc2nnc(SCc3cc(=O)c4c(C)ccc(C)c4[nH]3)s2)cc1 | · | i | · | 29% | ? | ·
CCn1cc(S(=O)(=O)c2ccccc2)c(=O)c2cc(F)c(N3CCCCCC3)cc21 | · | i | · | -2% | i | ·
COCCn1c(C)cc(C(=O)CSc2nnc(C)s2)c1C | ? | i | -6% | 0% | i | -3%
CC(NCc1ccc(F)cc1)C(=O)Nc1cc(S(=O)(=O)N2CCCCC2)ccc1Cl (stereo not drawn) | ? | 16µM* | 0% | 1% | ? | ?
COc1cc([C@@H]2c3cc4c(cc3[C@@H](O[C@@H]3O[C@@H]5CO[C@@H](C)O[C@H]5[C@H](O)[C@H]3O)[C@H]3COC(=O)[C@H]23)OCO4)cc(OC)c1O | ? | i | 2% | 0% | 16µM* | 2.3µM*
Cc1ccc(-n2cc(C(=O)c3ccc(N4CCN(C)CC4)cc3)nn2)cc1Cl | 0.73µM* | i | -4% | 1% | i | -46%
